Results published in ChEMBL document CHEMBL5724796, “Tm Shift (DSF) assay results for EUbOPEN Chemogenomics Library” (2024).

target: T1, Transcription intermediary factor 1-alpha (Homo sapiens) (UniProt O15164); conditions: Compound concentration 20.0 uM
T1 sequence (whole entry): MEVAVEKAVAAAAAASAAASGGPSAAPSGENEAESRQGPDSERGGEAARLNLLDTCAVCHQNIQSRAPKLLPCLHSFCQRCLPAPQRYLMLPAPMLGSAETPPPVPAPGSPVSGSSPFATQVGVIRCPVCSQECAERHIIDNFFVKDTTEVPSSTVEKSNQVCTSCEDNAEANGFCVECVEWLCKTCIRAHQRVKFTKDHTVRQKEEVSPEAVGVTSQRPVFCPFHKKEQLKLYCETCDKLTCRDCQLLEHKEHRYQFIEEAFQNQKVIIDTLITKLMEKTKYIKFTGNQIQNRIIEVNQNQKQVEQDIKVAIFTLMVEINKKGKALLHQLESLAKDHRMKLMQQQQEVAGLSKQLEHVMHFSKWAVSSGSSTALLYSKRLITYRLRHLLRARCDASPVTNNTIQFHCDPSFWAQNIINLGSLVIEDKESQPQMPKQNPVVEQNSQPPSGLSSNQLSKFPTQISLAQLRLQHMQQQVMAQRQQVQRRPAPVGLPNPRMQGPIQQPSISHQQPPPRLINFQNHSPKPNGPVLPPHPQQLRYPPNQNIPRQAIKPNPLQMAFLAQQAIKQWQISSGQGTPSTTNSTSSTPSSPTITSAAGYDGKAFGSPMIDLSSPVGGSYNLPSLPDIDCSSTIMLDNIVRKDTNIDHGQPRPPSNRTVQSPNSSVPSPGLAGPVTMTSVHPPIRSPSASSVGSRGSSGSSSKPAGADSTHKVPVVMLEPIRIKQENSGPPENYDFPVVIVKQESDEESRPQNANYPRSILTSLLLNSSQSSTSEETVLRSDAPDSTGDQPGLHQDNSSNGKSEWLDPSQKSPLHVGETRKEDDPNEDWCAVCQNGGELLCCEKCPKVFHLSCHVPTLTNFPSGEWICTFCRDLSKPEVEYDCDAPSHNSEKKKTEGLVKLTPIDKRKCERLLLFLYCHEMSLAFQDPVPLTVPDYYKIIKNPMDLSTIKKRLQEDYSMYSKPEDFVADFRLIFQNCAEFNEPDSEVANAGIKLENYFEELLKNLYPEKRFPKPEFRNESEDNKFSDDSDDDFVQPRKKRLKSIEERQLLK

Row | Structure (SMILES) | ΔTm [°C]
1 | COc1cc(C)[nH]c(=O)c1CNC(=O)c1c(C)n([C@H](C)C2CCN(CC(F)(F)F)CC2)c2ccccc12 | -1.56
2 | Fc1ccc(C(OCCN2CCN(CCCc3ccccc3)CC2)c2ccc(F)cc2)cc1 | -0.53
3 | C[C@]12O[C@H](C[C@]1(O)CO)n1c3ccccc3c3c4c(c5c6ccccc6n2c5c31)CNC4=O | -0.11
4 | O=[N+]([O-])c1cc(O)c(O)c([N+](=O)[O-])c1 | 3.59
5 | CNC(=O)c1cc(C(=O)NC2CC2)cn(Cc2ccccc2)c1=O | 0.41
6 | N#Cc1ccc([C@H]2CCCC[C@H]2O)cc1C(F)(F)F | -1.04
7 | O=C1C(P(=O)(O)O)CC(O)N1O (configuration not stated) | -0.46
8 | CCS(=O)(=O)N1CCC([C@@H](C)n2c(C)c(C(=O)NCc3c(OC)cc(C)[nH]c3=O)c3ccccc32)CC1 | -1
9 | COc1cc(C)[nH]c(=O)c1CNC(=O)c1c(C)n([C@H](C)C2CCOCC2)c2ccccc12 | -0.56
10 | CC(C)n1nc(-c2cc3cc(O)ccc3[nH]2)c2c(N)ncnc21 | -0.37
11 | O=C1C(P(=O)(O)O)CCCN1O (configuration not stated) | -0.05
12 | O=C(N1CCCC[C@@H]1Cc1ccccc1)n1cc(-c2ccc(-c3ccccc3)cc2)nn1 | 2.73
13 | N#Cc1ccc(N2N=C3c4ccc(C(=O)O)cc4CC[C@@H]3[C@@H]2C2CCCC2)cc1Cl | 1.43
14 | Cc1sc2c(c1C)C(c1ccc(Cl)cc1)=N[C@@H](CC(=O)OC(C)(C)C)c1nnc(C)n1-2 | -1.48
15 | C=CCO/N=C1\c2ccccc2-c2nc(C#N)c(C#N)nc21 | 0.9
16 | Nc1cccc(CNC(=O)c2ccc(Oc3ccc(OCc4cccc(F)c4)cc3)nc2)c1 | 0.24
17 | CC(=O)Nc1ccc(OC[C@](C)(O)C(=O)Nc2ccc([N+](=O)[O-])c(C(F)(F)F)c2)cc1 | 0.02
18 | C=Cc1cc(C(=O)Nc2ccc(C(=N)N)cc2)c(-c2ccc(C(=O)NCC3CC3)nc2C(=O)O)cc1OC | 0.42
19 | N[C@H]1CC[C@H](N[C@@H]2C[C@H]2c2ccccc2)CC1 | 0.93
20 | Cc1ccc(N2C(=O)/C(=C/C=C/c3ccco3)C(=O)NC2=S)cc1Cl | -2.21
21 | COc1cn(-c2ccc(-n3cccn3)cc2F)nc(-c2ccnn2-c2ccccc2)c1=O | -0.41
22 | CCOC(=O)c1ccc(-c2ccc(OC(=O)N(C)Cc3cccc(-c4ccncc4)c3)cc2)cc1 | -0.65
